The campaign covered roughly 340,000 compounds. About 1,800 (0.53%) were called active. The full list was thinned out, with actives kept by preference. Values without a mark were called inactive.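 How the source made its calls: active means activation over 3 SD above normal in the single-dose calcium agonist read (cut at about 30% in these data); inactive means the rest.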
Target: D(2) dopamine receptor (Homo sapiens) (UniProt P14416)
Assay: HTS Assay for Allosteric Agonists of the Human D2 Dopamine Receptor: Primary Screen for Agonists; further: 0% is about no effect
Conditions: HEK293 T-REx D2 cells, calcium flux agonist mode; at 2 µM; hits give high values
In short: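 Agonism scored from kinetic calcium signal (1 read/sec, 180 s) following compound pin transfer, after a 10 s baseline. Cells: HEK293 Trex line expressing inducible D2 receptor coupled to calcium, dye-loaded after overnight culture at 30 C.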

Sequence of D(2) dopamine receptor (Homo sapiens) (P14416 whole entry, looked up): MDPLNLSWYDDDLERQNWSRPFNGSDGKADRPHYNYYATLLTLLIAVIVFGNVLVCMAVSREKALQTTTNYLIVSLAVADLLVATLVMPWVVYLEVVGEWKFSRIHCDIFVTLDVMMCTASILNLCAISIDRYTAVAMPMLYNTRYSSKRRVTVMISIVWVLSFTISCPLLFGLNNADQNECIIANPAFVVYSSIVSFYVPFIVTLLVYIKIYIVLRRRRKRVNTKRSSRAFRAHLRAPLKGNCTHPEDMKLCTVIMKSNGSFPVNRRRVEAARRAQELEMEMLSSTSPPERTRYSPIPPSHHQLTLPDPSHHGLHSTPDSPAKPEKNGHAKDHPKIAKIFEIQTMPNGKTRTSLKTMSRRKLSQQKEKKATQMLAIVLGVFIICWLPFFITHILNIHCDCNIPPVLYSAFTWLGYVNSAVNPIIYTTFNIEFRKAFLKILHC

| SMILES | activation |
| --- | --- |
| CCN1CCN(c2ncc3c(n2)CC(c2ccccc2O)CC3=O)CC1 (stereo unspecified) | -0.199% |
| Cn1c(C(=O)NCCCN2CCN(c3cccc(Cl)c3)CC2)cc2c(=O)n(C)c3ccccc3c21 | 60.1% (active) |
| Cc1cc(C)n2nc(C(=O)N3CCN(Cc4ccc5c(c4)OCO5)CC3)nc2n1 | 40.9% (active) |
| C=CCNC(=O)/C=C/c1ccc(C(C)C)cc1 | 0.0403% |
| Cc1csc2nc(COc3ccc(NC(=O)COc4ccccc4)cc3)cc(=O)n12 | -0.592% |
| Cc1ccccc1-n1c(C)cc(/C=C2\NC(=O)NC2=O)c1C | -0.336% |
| COc1ccc(NC(=O)CN2CCCN(Cc3ccccc3)S2(=O)=O)cc1 | -1.11% |
| CCCCCC(=O)NC(=S)NNC(=O)c1ccc([N+](=O)[O-])cc1 | 2.53% |
| Cc1ccc(C(=O)Nc2c(C(=O)NC(C)(C)C)oc3ccccc23)cc1 | 0.0939% |
| O=C(c1ccco1)N1CCN(Cc2cccc(C(F)(F)F)c2)CC1 | 59.9% (active) |
| COC(=O)C1=C(c2ccccc2)c2ccccc2S(=O)(=O)N1CC(=O)Nc1ccccc1C(F)(F)F | -0.526% |
| Cc1ccccc1C(=O)N(Cc1ccc(N(C)C)cc1)CC1CCCO1 (stereo unspecified) | -0.0491% |
| CC(C)(C)OC(=O)NCCCCCC(=O)N/N=C/c1coc2ccccc2c1=O | 0% |
| Cc1cc(OC(C)C(=O)Nc2sc3c(c2C(N)=O)CCCC3)ccc1Cl (stereo unspecified) | -0.192% |
| Cc1ccccc1NC(=O)c1cc2c([nH]c1=O)CC(C)(C)CC2=O | 0.0984% |
| COCCNC(=O)c1ccc2c(c1)N=C(C)c1cc(C)ccc1S2 | 0.312% |
| O=C(COC(=O)CCc1ccc(S(=O)(=O)N2CCOCC2)cc1)Nc1cccc(Cl)c1 | 1.09% |
| O=C(CCN1CCN(c2ccccc2)CC1)NNC(=S)Nc1ccccc1 | 56.1% (active) |
| COc1cc(Cl)c(NC(=O)C(NS(=O)(=O)c2cccs2)C(C)C)c(OC)c1 (stereo unspecified) | 0.0329% |
| Cc1nc2ccc(S(=O)(=O)NC(C(=O)NCc3ccccc3Cl)C(C)C)cc2s1 (stereo unspecified) | -0.364% |
| C=CCc1ccccc1OCC(O)CN1CCN(CCO)CC1 (stereo unspecified) | -1.83% |

| SMILES | activation |
| --- | --- |
| Cn1ccc2cc(S(=O)(=O)N3CCCC(C(=O)NCc4ccccc4F)C3)ccc21 (stereo unspecified) | -0.715% |
| CCOCCCn1c(SCC(=O)Nc2ccc(CC)cc2)nc2ccccc2c1=O | 0.545% |
| O=C(Oc1cccc(O)c1)C1CCCCC1 | 0.57% |
| COc1ccc(OC)c(C(=O)c2coc3ccc(O)c(CN4CCOCC4)c23)c1 | 0.863% |
| COc1ccc(-c2nn(CC(=O)Nc3ccccc3F)c3c2cnc2ccc(F)cc23)cc1 | 0.341% |
| O=C(COc1coc(CN2CCN(c3ccccc3)CC2)cc1=O)Nc1ccccc1F | 45.8% (active) |
| CCN(CCCNC(=O)c1ccc(Sc2ccc(C)cc2)c(NC(C)=O)c1)c1cccc(C)c1 | 0.373% |
| O=C1c2cccc3c([N+](=O)[O-])ccc(c23)C(=O)N1CC1CCCO1 (stereo unspecified) | 3% |
| CCN(CCCNC(=O)c1ccc2c(c1)NC(=O)CN2C)c1cccc(C)c1 | 37.3% (active) |
| O=S(=O)(c1cccs1)N1CCN(CCOc2ccccc2)CC1 | 21.2% |
| CC(C)S(=O)(=O)c1oc(-c2ccc(F)cc2)nc1S(=O)(=O)c1ccc(F)cc1 | 6.9% |
| O=C(CCN1CCN(C/C=C/c2ccccc2)CC1)Nc1cccc(F)c1 | 1.58% |
| CC(C)c1csc(CN2CCC(CO)(Cc3ccccc3)CC2)n1 | 0.222% |
| O=C(Nc1ccc(F)cc1F)N1CCCN(CCOc2ccccc2)CC1 | 41.8% (active) |
| COc1ccc(-c2nc(S(=O)(=O)c3ccccc3)c(N3CCCCC3)o2)cc1 | -0.427% |
| CCn1c2ccccc2c2nnc(SCC(=O)O)nc21 | -0.808% |
| CN1C(=O)c2[nH]nc(-c3ccc(F)cc3)c2C1c1ccccn1 (stereo unspecified) | 1.23% |
| CC(C)CCN1CCN(Cc2ccc(C(F)(F)F)cc2)CC1CCO (stereo unspecified) | -0.55% |
| CS/C(=C\C(=O)c1ccco1)Nc1ccccc1Cl | 34.5% (active) |
| Cc1ccc(NC(=O)O/N=C/c2cccc([N+](=O)[O-])c2)cc1 | 1.09% |

Source: PubChem BioAssay AID485358 (National Center for Advancing Translational Sciences (NCATS), 2010)
